Many of the other results were omitted from the sample, so hits are more common in it than they were.
VDR inh: vitamin D3 receptor (human) inhibition. VDR-SRC2-3 peptide fluorescence polarization, 2 h. Potency, µM, usual class: inhibitors. actives 0.93% (n = 400,000). AID 504847
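Fluorescence polarization assay measuring small-molecule disruption of VDR binding to the coregulator peptide SRC2-3. Compounds were pin-transferred (23 nl) into the reagent mix and incubated 2 h at room temperature before reading.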
GRP78 ERSR act: inducers of ER stress response in human glioma cells. Potency, µM, actives largely listed as activators. actives 0.02% (n = 420,000). U87-MG GRP78 promoter luciferase reporter, 16 h. AID 602332; note: series mostly up to about 76 µM; nearly all actives have a fitted effect of over 35% in size
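Stably transfected U87-MG human glioma cells carrying a GRP78-based luminescent sensor were seeded at 1000 cells/well, pin-dosed with compounds and incubated 16 h. Luciferase reagent was then added, and end-point luminescence was read after 10 min at room temperature.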
G9a block: inhibitors of human histone lysine methyltransferase G9a | G9a H3K9 monomethylation, AlphaScreen, 2 h | Potency, µM (doses to about 102 µM), hits mostly inhibitors | actives 8.8% (n = 350,000) | AID 504332; note: nearly all actives have a fitted effect of over 75% in size
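Chemiluminescent proximity detection of H3K9 monomethylation, read after 10 min bead incubation in the dark. Reaction: 20 nM G9a, 500 nM biotin-H3K9 peptide, 20 uM SAM cofactor, 2 h, room temperature, following 15 min enzyme-compound preincubation.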
Sfp PPTase inh: blocks B. subtilis Sfp PPTase activity; Q9F4F7; Biochemical Sfp PPTase activity, qHTS; Potency, µM, most hits filed as inhibitors; actives 3.5% (n = 310,000);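 note: the enzyme is Sfp with the accession as filed and its product quenches rhodamine fluorescence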
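Reaction rates are the 30-min fluorescence difference (ex 525, em 598 nm) in wells containing 15 nM Sfp, 5 uM rhodamine-CoA and 12.5 uM BHQ-2-YbbR at pH 7.6 with 10 mM MgCl2.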
ALOX12 inh: blocks human arachidonate 12S-lipoxygenase. actives 1.1% (n = 580,000). purified 12hLO, xylenol orange hydroperoxide absorbance. P18054. Potency, µM (doses to about 108 µM), usual class: inhibitors
Target sequence (P18054 whole entry, looked up): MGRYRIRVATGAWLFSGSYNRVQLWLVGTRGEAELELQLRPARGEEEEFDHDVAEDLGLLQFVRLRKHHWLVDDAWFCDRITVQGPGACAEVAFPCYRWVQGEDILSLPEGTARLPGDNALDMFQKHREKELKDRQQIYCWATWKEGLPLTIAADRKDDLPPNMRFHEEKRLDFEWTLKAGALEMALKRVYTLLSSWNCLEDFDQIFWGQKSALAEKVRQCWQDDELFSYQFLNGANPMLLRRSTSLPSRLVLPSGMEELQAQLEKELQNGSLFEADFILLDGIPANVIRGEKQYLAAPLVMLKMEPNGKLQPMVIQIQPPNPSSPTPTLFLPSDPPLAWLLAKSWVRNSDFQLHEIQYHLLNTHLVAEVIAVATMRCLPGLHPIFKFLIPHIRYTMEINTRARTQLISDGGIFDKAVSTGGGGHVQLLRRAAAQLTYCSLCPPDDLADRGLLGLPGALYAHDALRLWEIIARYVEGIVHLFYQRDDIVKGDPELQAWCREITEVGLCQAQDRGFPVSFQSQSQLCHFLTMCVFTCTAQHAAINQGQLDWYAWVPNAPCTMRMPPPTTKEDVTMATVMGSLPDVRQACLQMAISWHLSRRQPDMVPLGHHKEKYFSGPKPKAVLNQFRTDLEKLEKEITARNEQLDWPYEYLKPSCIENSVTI
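Hydroperoxide product was detected by ferrous iron/xylenol orange as the 573 to 405 nm absorbance ratio. Arachidonic acid at 40 uM (final) was turned over for 30 min at room temperature by 150 nM human 12hLO, pH 7.0 Hepes buffer, after 15 min compound preincubation.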
Of the large screens only hits and unclear results are named; the others gave an inactive call; ! = not confirmed by another sample. Calls come from the whole dose curve; as a rule, active = well fitted curve in the direction sought with a large enough effect; inconclusive = small, poorly fitted or top-dose-only effect, or another doubt; inactive = no such curve, though single readings can be large; an effect the other way counts as inactive or inconclusive.

O=[N+]([O-])c1cc([N+](=O)[O-])c(Oc2ccc(Br)cc2Br)cc1NN1CCCCC1	G9a block 16µM
O=C(Nn1c(O)c(C=C2N=c3ccccc3=N2)sc1=S)c1cccc(Cl)c1	G9a block inconclusive, Sfp PPTase inh inconclusive
COc1ccc(Nc2nc(NCC3CCCO3)c3ccccc3n2)c(OC)c1 (centres undefined)	G9a block 44.7µM, ALOX12 inh inconclusive
COc1ccc(C2CC(=O)Nc3cc(OC)cc(OC)c32)cc1 (centres undefined)	none (no result: VDR inh, GRP78 ERSR act, G9a block, Sfp PPTase inh)
COCCN(C(=O)c1ccc(-c2ccc([N+](=O)[O-])cc2)o1)c1c(N)n(CC(C)C)c(=O)[nH]c1=O	G9a block 45µM (no result: Sfp PPTase inh)
O=S1(=O)CCN(CCCc2ccccc2)CC1	none (no result: VDR inh, G9a block, Sfp PPTase inh)
Fc1ccc(OCc2nnc3sc(COc4ccccc4)nn23)cc1	none (no result: VDR inh, GRP78 ERSR act, G9a block, Sfp PPTase inh)
O=C(Nc1ccccc1C(=O)O)c1cccc(NS(=O)(=O)c2ccc(Br)cc2)c1	VDR inh inconclusive, ALOX12 inh 40µM (no result: G9a block)
O=C(c1ccccc1[N+](=O)[O-])N1CCN(Cc2ccc3c(c2)OCO3)CC1	none
O=C(Nc1nnc(SCCN2CCOCC2)s1)C1CC(=O)N(c2ccc(F)cc2)C1 (centres undefined)	G9a block 44.7µM, ALOX12 inh inconclusive
COCCn1nnnc1C(c1ccccc1)N1CCN(C(=O)c2ccco2)CC1 (centres undefined)	G9a block inconclusive
COc1cc(/C=N/N2CCCCC2)cc([N+](=O)[O-])c1O	G9a block 50µM
COc1cc(NC(=S)N2CCCCC2C)cc(OC)c1OC (centres undefined)	Sfp PPTase inh 44.7µM
CN(C)c1ccc(Nc2ncncc2-c2nc(-c3ccccc3)no2)cc1	none (no result: VDR inh, GRP78 ERSR act, G9a block, Sfp PPTase inh)
CCN1CCc2c(sc(NC(=O)c3ccc(S(=O)(=O)N4CCOCC4)cc3)c2C(N)=O)C1	G9a block 56µM
C=CCC(C)(NCc1ccccc1)C(=O)OCC (centres undefined)	none (no result: GRP78 ERSR act, G9a block, ALOX12 inh)
COc1ccccc1NS(=O)(=O)c1cc(NC(=O)c2n[nH]c3ccccc23)ccc1Cl	none (no result: VDR inh, GRP78 ERSR act, G9a block, Sfp PPTase inh)
CCN1C(c2ccccc2)=C(c2ccccc2)S/C1=C\C=C1/SC(=S)N(C)C1=O	none (no result: G9a block, Sfp PPTase inh)
S=c1[nH]c2ccccc2s1	VDR inh 35µM, G9a block 11µM, ALOX12 inh 28µM!
COc1cccc(-c2nc(N3CC(C)CC(C)C3)c3ccccc3n2)c1O (centres undefined)	G9a block 35µM, Sfp PPTase inh inconclusive
CCOC(=O)c1cc(NC(=O)/C=C/C(=O)O)cc(C(=O)OCC)c1	none (no result: VDR inh, GRP78 ERSR act, G9a block, Sfp PPTase inh)
Cc1ccc(CN2CCNC(=O)C2CC(=O)O)cc1 (centres undefined)	G9a block 16µM
CN(C)c1ccc(C(CNS(=O)(=O)c2ccc3ccccc3c2)c2c[nH]c3ccccc23)cc1 (centres undefined)	G9a block 10µM, ALOX12 inh inconclusive
Nc1ccc2nc(SCC(=O)N3CCOCC3)sc2c1	none
Cc1ccc(C(=O)NC(=S)NCC2CCCO2)cc1 (centres undefined)	none
Cc1cc(-n2c(C)cc(C(=O)CSc3nncn3C(C)C)c2C)no1	G9a block 56µM (no result: Sfp PPTase inh)
CC(=O)NC(=S)Nc1ccc(NC(=S)NC(=O)c2cccs2)cc1	ALOX12 inh inconclusive (no result: G9a block)
O=C(Nc1nc(-c2cc3ccccc3oc2=O)cs1)c1ccccc1Cl	none (no result: VDR inh, GRP78 ERSR act, G9a block, Sfp PPTase inh)
Cc1ccc(NC(=O)c2cc(N3C(=O)C=CC3=O)ccc2N2CCOCC2)cc1	VDR inh 28.2µM, G9a block 1µM, Sfp PPTase inh 4.47µM, ALOX12 inh 10µM
COc1ccc2c(c1)nc(SCC(C)O)n2C (centres undefined)	none
COc1ccc(CNC(=O)c2c([S-])n(-c3ccc(C)cc3)c3cccc[n+]23)cc1	G9a block 4µM, ALOX12 inh inconclusive
CCC(C)C(=O)Nc1nc2ccc(S(C)(=O)=O)cc2s1 (centres undefined)	G9a block 31.6µM
CCn1c(CCCOc2ccc(Cl)cc2C)n[nH]c1=S	ALOX12 inh 18µM (no result: VDR inh, GRP78 ERSR act, G9a block, Sfp PPTase inh)
CCCCC(=O)Nc1ccc(C(=O)NNC(=S)NC(=O)c2ccccc2[N+](=O)[O-])cc1	G9a block inconclusive, Sfp PPTase inh 35.5µM
O=c1oc(-c2ccc(O)c(O)c2)cc2cccc(O)c12	ALOX12 inh 4.5µM (no result: G9a block, Sfp PPTase inh)
COc1ccc(CCn2nc(C)c([N+](=O)[O-])c2C)cc1	none
O=S(=O)(NCCO)c1ccc(-c2ccc(S(=O)(=O)NCCO)cc2)cc1	none (no result: VDR inh, GRP78 ERSR act, G9a block, Sfp PPTase inh)
N#Cc1ccc(CNC(=O)[C@@H]2Cc3nc[nH]c3CN2Cc2cc3ccccc3o2)cc1	none (no result: VDR inh, GRP78 ERSR act, G9a block, Sfp PPTase inh)
COC(=O)CSC1=C(C#N)C(=O)NC(c2ccccc2)S1 (centres undefined)	G9a block inconclusive, Sfp PPTase inh 32µM, ALOX12 inh inconclusive
O=C1NC2(CCN(Cc3ccsc3)CC2)COc2ccccc21	ALOX12 inh 45µM (no result: VDR inh, GRP78 ERSR act, G9a block, Sfp PPTase inh)
C/C(=N\NC(=O)c1cccc(N/N=C(\C)c2ccco2)c1)c1ccco1	G9a block 35µM
COc1ccc(NC2c3ccccc3C(=O)N2c2ccccn2)cc1 (centres undefined)	G9a block inconclusive
OC[C@@H]1CN(Cc2cccc3ccccc23)C[C@H](n2cnc3c(NCc4ccco4)ncnc32)O1	ALOX12 inh 35µM (no result: VDR inh, G9a block, Sfp PPTase inh)
COc1ccccc1CNC(=O)c1nc(COc2c(C)occc2=O)no1	none (no result: VDR inh, GRP78 ERSR act, G9a block, Sfp PPTase inh)
COc1ccccc1N=c1sc2ccccc2n1C	Sfp PPTase inh 56µM
CC(C)(C)C(=O)N1CCCN(Cc2ccc3c(c2)OCO3)c2ccccc21	none (no result: VDR inh, GRP78 ERSR act, G9a block, Sfp PPTase inh)
CCN1C(=O)/C(=c2\sc3nc(=O)c(Cc4ccccc4)nn3c2=O)c2ccccc21	VDR inh inconclusive, G9a block 25µM, Sfp PPTase inh 25µM
CC(C)(C)NC(=O)COC(=O)C(c1ccccc1)c1ccccc1	none (no result: VDR inh, GRP78 ERSR act, G9a block, Sfp PPTase inh)
Cc1oc(-c2nc(C#N)c(NC(C)c3ccccc3)o2)cc1S(=O)(=O)N1CCCC1 (centres undefined)	none (no result: VDR inh, GRP78 ERSR act, G9a block, Sfp PPTase inh)
Nc1ccc2nc(SCC(=O)N3CCN(c4ccccc4)CC3)sc2c1	G9a block 50µM
CC(C)C(C)(C#N)NC(=O)CSc1nc2scc(-c3ccco3)c2c(=O)n1-c1ccccc1 (centres undefined)	G9a block 45µM, Sfp PPTase inh 7.9µM, ALOX12 inh inconclusive
CCc1ccc(OCC(O)Cn2c(=O)c3ccccc3n3nc(C)cc23)cc1 (centres undefined)	none (no result: VDR inh, GRP78 ERSR act, G9a block, Sfp PPTase inh)
O=C(NCc1ccccn1)c1ccc2c(c1)-c1ccccc1C2	none (no result: VDR inh, GRP78 ERSR act, G9a block, Sfp PPTase inh)
Cc1ccc(-n2[nH]c(C)c(/C=N/Nc3ccc([N+](=O)[O-])cc3[N+](=O)[O-])c2=O)cc1	VDR inh inconclusive, G9a block 3.2µM
O=C(NNC(=S)NC(=O)c1ccccc1[N+](=O)[O-])c1ccccc1	G9a block inconclusive
O=C(NC1(c2ccccc2)CCC1)c1cc(=O)[nH]c2ccccc12	ALOX12 inh 11µM (no result: VDR inh, GRP78 ERSR act, G9a block, Sfp PPTase inh)
Cc1ccc(C(=O)N2CCC23Cc2ccccc2NC3=O)cc1 (centres undefined)	none (no result: VDR inh, GRP78 ERSR act, G9a block, Sfp PPTase inh)
COc1ccc(C(=O)N2CC(Oc3ccccc3-c3nc(-c4ccccc4)no3)C2)cc1	none (no result: VDR inh, GRP78 ERSR act, G9a block, Sfp PPTase inh)
CC(=O)Nc1cccc(-c2csc(Nc3ncccn3)n2)c1	G9a block 16µM (no result: VDR inh, GRP78 ERSR act)

Source: PubChem BioAssay (National Center for Advancing Translational Sciences (NCATS))
